Assay outcomes (PubChem)
An excerpt weighted towards active compounds, which were near 1.7% of everything screened.
PrP 5UTR inh = suppresses PrP 5' UTR mRNA reporter expression; cell-based PrP 5' UTR mRNA reporter, plate reader; inhibition, % (concentration not given with the values); 340,000 compounds, 0.35% hits; in the data active means inhibition above about 52%; further: 0 = median of the neutral control wells
SSB-PriA inh = inhibitors of Klebsiella pneumoniae PriA binding to SSB C-terminal tail; AlphaScreen SSBct-PriA binding, biotinylated peptide; inhibition, % at 33 µM; 430,000 compounds, 0.6% hits; AID 1272365; in the data active means inhibition mostly above about 37%, no sharp cut-off; inactive means mostly below about 20%;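 further: plate controls were negative control peptide for no effect and reference peptide for full effect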
PfHsp40 yeast = restores yeast growth despite PfHsp40 toxicity. S. cerevisiae expressing PfHsp40, growth rescue, ATP luminescence. 340,000 compounds, 0.68% hits. growth rescue, % at 12.5 µM; in the data active means growth rescue above about 28%, passing the limit was not always enough; inconclusive means no clear call, values can overlap the other calls;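 further: yeast W303a lacking pdr1 and pdr3 grown in galactose medium; growth measured after three days at 30 °C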
BJeLR viability = BJeLR cell viability loss; AID 1554; BJeLR (HRASV12) viability, CellTiter-Glo ATP luminescence, 48 h; inhibition, % (no concentration beside the values); 300,000 compounds, 0.17% hits; in the data active means inhibition above about 50%; inconclusive means no clear call, values can overlap the other calls
Yp Topo-I inh = inhibitors of Yersinia pestis topoisomerase I | activity, % at 10 µM | 360,000 compounds, 0.064% hits | Y. pestis Topo-I cleavage product accumulation, plate reader; in the data active means activity above about 50%, passing the limit was not always enough; inconclusive means no clear call, values can overlap the other calls
PrPC surface inh = inhibitors of human cell surface prion protein PrPC | P04156 | TR-FRET read-out | inhibition, % at 13.8 µM | 370,000 compounds, 0.43% hits | AID 720596; in the data active means inhibition above about 24%; further: 0% = median of the test wells and 100% = reference compound wells
Numbers without * were called inactive; ? = inconclusive; . = no result shown; + = active, no number; ! = repeats disagree.

SMILES	PrP 5UTR inh	SSB-PriA inh	PfHsp40 yeast	BJeLR viability	Yp Topo-I inh	PrPC surface inh
CCCCCOc1ccc(C2C(C(=O)c3ccc(C)o3)=C(O)C(=O)N2c2cc(C)on2)cc1 (stereo not drawn)	-31	-12	-1	-4	88*	3
Cc1cccc(N2CCN(S(=O)(=O)c3cccc4nonc34)CC2)c1C	-17	39*	1	-1	26	1
CC(C)Nc1nc(-c2ccccc2)nnc1-c1ccccc1	-23	-4	1	7	16	-6
CC(C)(C)c1csc(NC(=O)Cc2cccs2)n1	-4	8	0	12	4	4
NCC(O)COc1ccc2c(c1)OCO2 (stereo not drawn)	3	46*!	0	-6	-6	-3
COc1ccc(CCNC(=O)Cn2c(-c3ccccn3)nc3ccccc32)cc1OC	.	-10	.	.	.	.
Cc1ccc(NS(=O)(=O)c2ccc(-c3cnc(C4CC4)o3)cc2)cc1	-33	15	0	1	9	6
O=C(O)c1nc2ccccc2nc1C(=O)O	-46	1	0	1	1	0
Cn1c(NCc2ccccc2)nc2cc(-c3ccccc3)sc2c1=O	.	.	.	.	-1	3
O=C(Nc1nc(-c2ccccn2)cs1)c1ccc(Cl)cc1	.	73*	.	.	.	.
O=C(OCCN1CCCC1)C1(c2ccccc2)CCCC1	-14	4	50*!	0	-10	6
OCC[C@H]1C[C@H](O)[C@@H](O)[C@@]2(Cc3ccccc3CO2)O1	-10	-1	-1	.	15	1
Cc1ccc(Nc2nc(N)nc(-c3oc4ccccc4c3C)n2)cc1	70*	0	3	36	15	.
COCC(=O)NCc1ccc2c(c1)cc(C)n2C	-1	-11	-1	-3	-7	-9
O=C(CC12CC3CC(C1)CC(CC(=O)Nc1cccc([N+](=O)[O-])c1)(C3)C2)Nc1cccc([N+](=O)[O-])c1	.	17	.	.	.	.
COc1ccc(NC(=O)COc2cccc3ccc(N4CCOCC4)nc23)c(OC)c1	.	-12	.	.	.	.
O=C(c1cnc2ccc3ccccc3c2c1)c1cc(F)ccc1O	-24	-13	84*	-2	13	-11
CCC(C)/C=C(C)/C=C/C1=CC2=C(Cl)C(=O)C(C)(OC(C)=O)C(=O)C2=CO1 (stereo not drawn)	-1	45*	0	6	24	.
O=C(OCc1ccco1)c1cc2ccccc2oc1=O	.	8	.	.	.	.
COc1ccc(Cl)cc1C(=O)Nc1ccc2c(c1)CN(C(=O)C1CC1)CC2	.	-8	.	.	.	.
CC(=O)C(N=Nc1ccc(SC(F)F)cc1)=C(C)O	.	-8	.	.	.	.
Cc1c(C(=O)N(Cc2ccccc2)Cc2cccs2)cnn1-c1ccc(Cl)cc1	-38	-6	117*	-4	2	8
FC(F)(F)c1nnc2c(Sc3ccc(Cl)cc3)nc3ccccc3n12	-17	-15	0	59*	-8	0
COc1ccc(-c2cn3c(CCC(=O)Nc4ccc5c(c4)OCO5)csc3n2)cc1	.	38*	.	.	.	.
O=C(Nc1nc(-c2ccccn2)cs1)c1ccccn1	.	162*	.	.	.	.
SMILES	PrP 5UTR inh	SSB-PriA inh	PfHsp40 yeast	BJeLR viability	Yp Topo-I inh	PrPC surface inh
Nc1ncnc(Nc2cc(C(F)(F)F)ccc2Cl)c1[N+](=O)[O-]	.	-11	.	.	.	.
CS(=O)(=O)c1sc(C#N)c2c1C(=O)CC(c1ccccc1)C2 (stereo not drawn)	2	4	2	6	5	51*
O=C1C(c2ccccc2)=C(N2CC2)c2ccccc21	-38	41*	-2	4	-3	-40
CC1CN(Cc2ccc(C(=O)Nc3nc(-c4ccccn4)cs3)cc2)CC(C)O1 (stereo not drawn)	.	114*	.	.	.	.
O=C(OCC(=O)C12CC3CC(CC(C3)C1)C2)c1ccc(O)cc1	-40	-2	425*	.	6	-5
CC(C)(C)c1ccc(C(=O)Nc2ccc(C(=O)NCc3cccnc3)cc2)cc1	1	7	2	82*	5	7
O=C(O)c1cc([N+](=O)[O-])ccc1N1CCCCC1	-20	5	-1	17	-7	-14
CCc1ccccc1NC(=NS(=O)(=O)c1ccccc1)C(F)(F)F	.	-3	.	.	.	.
CCCCCC/C(=N/O)c1ccccn1	-27	.	162*	3	6	-5
CCCCCCC[C@@H](C/C=C/CCC(=O)O)OC	-20	0	0	.	6	-1
c1ccc(-c2nnc(-c3ccccn3)nc2-c2ccccc2)cc1	.	54	.	.	.	.
O=C(CN1CCCc2ccccc21)N/N=C/c1ccccc1	-61	.	0	-15	-5	-4
CN(C)CCN(C(=O)c1ccc(C(=O)c2ccccc2)cc1)c1nc2cc3c(cc2s1)OCO3	-3	43*!	1	-3	32	-1
Cc1ccccc1NC(=O)NC[C@H](O)C1CCCCC1	.	-8	.	.	.	.
CCCS(=O)(=O)c1c(S(=O)(=O)CCC)c2c(C)cccn2c1C(=O)N/N=C/c1cc(O)cc(O)c1	-4	.	452*	35	-11	19
COc1ccc(OC)c2[nH]c(C(=O)NN=Cc3ccccc3O)cc12	.	4	.	.	.	.
Cc1cc(C(=O)NCC2CCN(c3nc4ccccc4o3)CC2)no1	.	-4	.	.	.	.
CCOC(=O)c1sc(N2C(=O)C(O)=C(C(=O)c3ccc(C)o3)C2c2ccc(OC)c(OC)c2)nc1C (stereo not drawn)	-16	6	42*	3	11	4
CC(C)(C)n1nc(Cc2cccc3ccccc23)c2c(N)ncnc21	5	-2	552*	9	21	19
O=C(Nc1nccs1)C1CC(=O)N(c2ccc(F)cc2)C1 (stereo not drawn)	-22	-18	0	-3	-4	-7
Cc1cccc(CC(=O)Nc2cc(C)nn2-c2nc(C)cc(=O)[nH]2)c1	.	51*	.	.	.	.
COC(=O)c1c(NC(=O)CSc2nnc(CNc3ccc(Cl)cc3)o2)sc(C)c1C	-7	11	51*	-15	1	2
COc1cccc(C=NNc2ncnc(Cl)c2N)c1O	.	90	.	.	.	.
CN1CCN(C(=S)c2cn(CCOc3ccccc3F)c3ccccc23)CC1	-16	39*	-1	3	23	-7
Cc1occc1C(=O)Nc1nc(-c2ccccn2)cs1	.	112*	.	.	.	.
SMILES	PrP 5UTR inh	SSB-PriA inh	PfHsp40 yeast	BJeLR viability	Yp Topo-I inh	PrPC surface inh
O=[N+]([O-])c1ccc(N2CCCC2)c2ncccc12	-15	-6	2	-4	6	-3
Cc1ccc(S(=O)(=O)Nc2ccc3cc([N+](=O)[O-])ccc3c2[N+](=O)[O-])cc1	-17	14	352*	.	-8	-1
NC(=O)c1c(NC(=O)CS(=O)(=O)c2ccccc2)sc2c1CCN(Cc1ccccc1)C2	.	1	.	.	.	.
COc1ccc(-c2cc(-c3ccc(OC)cc3)[nH]n2)cc1	-63	-14	53*	-18	8	4
Cc1nc(NCCCn2ccnc2)c2ccccc2n1	-27	7	1	15	-7	-5
C=CCn1c(SCn2nnc3ccccc3c2=O)nnc1-c1ccc(F)cc1	-7	1	-1	-17	3	-5
O=C(NCC#CCN1CCOCC1)c1cccc2ccccc12	.	-6	.	.	.	.
COc1ccc(-c2cn3c(C(=O)Nc4ccc5c(c4)OCCO5)csc3n2)cc1	.	+	.	.	.	.
